Assay results: PubChem BioAssay (NCI)
The panel holds about 83,000 compounds, 20% with a hit somewhere; the sample as a whole holds those more often.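 Step 1: grow cells in 96-well plates. Step 2: add test compound at a single concentration. Step 3: incubate 48 h. Step 4: record percent growth.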 Unmarked numbers belong to inactive results. Activity calls are given as the source filed them. Rule for the calls: active = growth percent below 10; inactive = the rest.

How the values were obtained:
Assay in all cases: NCI-60 one-dose screen, 48 h (100 = growth as untreated, 0 = no growth, -100 = all killed)
Conditions in all cases: 10 µM unless noted
HCT-15 colon = test system: HCT-15 colon
HT29 colon = test system: HT29 colon
SNB-75 CNS = test system: SNB-75 CNS
SNB-19 CNS = test system: SNB-19 CNS
U251 CNS = test system: U251 CNS
PC-3 prostate = test system: PC-3 prostate
SK-MEL-5 melanoma = test system: SK-MEL-5 melanoma
UACC-62 melanoma = test system: UACC-62 melanoma
LOX IMVI melanoma = test system: LOX IMVI melanoma
SK-MEL-28 melanoma = test system: SK-MEL-28 melanoma

SMILES	growth (HCT-15 colon)	growth (HT29 colon)	growth (SNB-75 CNS)	growth (SNB-19 CNS)	growth (U251 CNS)	growth (PC-3 prostate)	growth (SK-MEL-5 melanoma)	growth (UACC-62 melanoma)	growth (LOX IMVI melanoma)	growth (SK-MEL-28 melanoma)
N#Cc1c2cccnc2c2nnc3cc(Cl)c(Cl)cc3n12	1.83% (active)	-50.6% (active)	-6.13% (active)	63.1%	26.2%	18.4%	86.1%	52.5%	21.9%	17.6%
COc1ccc(Nc2c3ccccc3nc3ccccc23)cc1	25.2%	8.49% (active)	16.2%	53.2%	16.1%	32.6%	24.8%	47.6%	21.3%	49.7%
CCCCCCCCC(=O)Nc1ccc(O)cc1	94.6%	94.2%	76.8%	112%	91.4%	83.2%	96.7%	92.1%	84.8%	99.7%
[N-]=[N+]=Nc1ncc(-c2ccc(C(F)(F)F)cc2)c(NC2CCCCCC2)n1	25.9% [100 µM]	31.4% [100 µM]	49.6% [100 µM]	40.9% [100 µM]	30.3% [100 µM]	-8.57% [100 µM] (active)	26.5% [100 µM]	25.5% [100 µM]	39.9% [100 µM]	68.2% [100 µM]
NC(N)=Nc1ccc(/C=C2\C=Cc3ccccc32)cc1	68%	36.1%	52.7%	75.6%	67.8%	51.9%	79.6%	69%	40%	91.6%
C/C=C(/C)C(=O)OC1C=C(CO)C(=O)C(OC(=O)/C(C)=C\C)C1C(C)C (stereo not given)	-49.3% (active)	-65.6% (active)	-43.4% (active)	-54% (active)	-73.8% (active)	-54.1% (active)	-99.3% (active)	-84.7% (active)	-92.5% (active)	-92.6% (active)
N#Cc1c(N)nc(Nc2nc3ccccc3[nH]2)nc1-c1ccc(Cl)cc1	109%	95.4%	95.1%	107%	97.6%	94.8%	99.9%	113%	96.2%	115%
CC(C)(C)OC(=O)N1C/C(=C\c2ccccc2)C(=O)/C(=C/c2ccccc2)C1	96.5%	94.1%	74.9%	91.2%	90.5%	81%	108%	84%	95.1%	107%
NC(N)=N/N=C/c1cccc(Br)c1	105%	103%	92.3%	101%	110%	90.1%	84.7%	107%	89.6%	112%
O=c1oc2ccc3ccccc3c2cc1-c1ccnc2[nH]c(=S)[nH]c(=O)c12	105%	95.3%	98.9%	95%	98.5%	93%	97.8%	88.2%	93.1%	105%
CCOC1=C(Cl)C(=O)C(OCC)=C(Cl)C1=O	107%	101%	93.3%	96.3%	104%	104%	105%	98.1%	104%	109%
Nc1cc2c(cc1Br)[nH]c(=O)c1ccccc12	58.3%	22.4%	94.3%	58.6%	40.3%	42.9%	0.102% (active)	73.4%	25.1%	78.4%
Ic1ccc(SSc2ccc(I)cc2)cc1	99.5%	95.3%	88.4%	94.6%	67.8%	58.5%	90.8%	97.8%	0.697% (active)	108%
C#CCCCCCCC[C@@H]1OC(=O)[C@H]([C@@H](C)CC)NC(=O)[C@H]([C@@H](C)CC)NC(=O)CC(=O)[C@@H]1C	98.2%	115%	76.1%	97.7%	103%	85.9%	101%	88.7%	92.1%	108%
Cc1sc(NC(=O)c2ccc(C(C)(C)C)cc2)c(C(=O)O)c1C	45.9%	82%	85.5%	51%	17%	53.7%	73.3%	98.4%	68.9%	110%
O=C(N/N=C/c1cc(Cl)ccc1O)C(=O)N/N=C/c1cc(Cl)ccc1O	44.7%	45.4%	71.9%	82.6%	50%	56.1%	56.3%	64.7%	47.9%	93.2%
COC(=O)[C@H](Cc1cn(C)cn1)NC(=O)[C@@H](NC(=O)Nc1cc(C(F)(F)F)cc(C(F)(F)F)c1)C(C)(C)C	70.5% [100 µM]	-66.9% [100 µM] (active)	-55.1% [100 µM] (active)	-91.6% [100 µM] (active)	-89.9% [100 µM] (active)	-92.9% [100 µM] (active)	-67.4% [100 µM] (active)	-88.5% [100 µM] (active)	-86.6% [100 µM] (active)	-92.3% [100 µM] (active)
COc1ccc(-c2cn3ccnc3c(-c3ccc4ncn(C5CCCCC5)c4c3)n2)cc1	21.2%	7.49% (active)	-26.3% (active)	31.6%	19.1%	4.78% (active)	7.7% (active)	34.8%	30.4%	52.3%
CCC(C)CC(N)O (stereo not given)	103%	111%	106%	106%	106%	111%	99.9%	104%	110%	102%
COc1cc2c(/C=C3\C(=O)Nc4ccc(Br)cc43)c(Cl)n(C)c2cc1C	6.8% (active)	7.9% (active)	31.6%	24%	10.2%	11.8%	-3% (active)	29.7%	9.9% (active)	55.6%
